From the supplement of paper PMC6411743 come the findings set out here.

± gives the standard deviation of the averaged measurements. The full data set covers some 6,500 targets. This sample favours those with the largest changes.

Compound in the assay: Nc1ncnc2c1ncn2[C@@H]1O[C@H](COP(=O)(O)OP(=O)(O)OP(=O)(O)O)[C@@H](O)[C@H]1O [adenosine triphosphate]
The assay can be described thus: NP40-soluble protein abundance relative to vehicle (solubility fold change) (ratio); higher = more soluble protein in presence of ATP. The gist of the method:
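Across three independent experiments, values are fold changes against the detergent-processed vehicle for each replicate, based on vsn-normalised intensities. The samples were Jurkat crude lysate treated with eight concentrations (0.1 to 10 mM) for 10 min at room temperature and then 3 min at 37 °C. Lysate was solubilised with 0.8% NP40 and benzonase, ultracentrifuged, and the supernatant analysed by TMT-labelled LC-MS/MS.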

UniProt O43772, sequence (O43772 whole entry): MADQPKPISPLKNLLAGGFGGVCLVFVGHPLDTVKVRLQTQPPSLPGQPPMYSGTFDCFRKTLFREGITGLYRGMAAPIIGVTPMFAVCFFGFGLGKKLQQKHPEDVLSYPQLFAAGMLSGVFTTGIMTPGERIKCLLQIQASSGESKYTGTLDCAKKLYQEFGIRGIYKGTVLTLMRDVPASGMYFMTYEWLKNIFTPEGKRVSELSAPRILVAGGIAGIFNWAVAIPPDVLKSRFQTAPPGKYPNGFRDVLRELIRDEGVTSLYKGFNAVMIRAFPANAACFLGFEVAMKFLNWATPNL
UniProt Q9BV68, sequence (Q9BV68 whole entry, one chain of several): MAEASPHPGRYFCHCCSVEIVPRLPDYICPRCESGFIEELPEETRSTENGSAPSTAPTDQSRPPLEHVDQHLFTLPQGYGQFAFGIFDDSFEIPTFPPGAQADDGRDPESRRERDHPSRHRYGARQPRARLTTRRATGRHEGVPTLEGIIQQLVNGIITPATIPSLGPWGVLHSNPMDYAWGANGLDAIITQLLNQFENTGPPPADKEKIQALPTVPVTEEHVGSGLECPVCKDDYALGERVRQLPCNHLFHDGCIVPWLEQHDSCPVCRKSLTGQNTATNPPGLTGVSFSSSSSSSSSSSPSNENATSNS
UniProt Q8N3P4, sequence (Q8N3P4 whole entry, one chain of several): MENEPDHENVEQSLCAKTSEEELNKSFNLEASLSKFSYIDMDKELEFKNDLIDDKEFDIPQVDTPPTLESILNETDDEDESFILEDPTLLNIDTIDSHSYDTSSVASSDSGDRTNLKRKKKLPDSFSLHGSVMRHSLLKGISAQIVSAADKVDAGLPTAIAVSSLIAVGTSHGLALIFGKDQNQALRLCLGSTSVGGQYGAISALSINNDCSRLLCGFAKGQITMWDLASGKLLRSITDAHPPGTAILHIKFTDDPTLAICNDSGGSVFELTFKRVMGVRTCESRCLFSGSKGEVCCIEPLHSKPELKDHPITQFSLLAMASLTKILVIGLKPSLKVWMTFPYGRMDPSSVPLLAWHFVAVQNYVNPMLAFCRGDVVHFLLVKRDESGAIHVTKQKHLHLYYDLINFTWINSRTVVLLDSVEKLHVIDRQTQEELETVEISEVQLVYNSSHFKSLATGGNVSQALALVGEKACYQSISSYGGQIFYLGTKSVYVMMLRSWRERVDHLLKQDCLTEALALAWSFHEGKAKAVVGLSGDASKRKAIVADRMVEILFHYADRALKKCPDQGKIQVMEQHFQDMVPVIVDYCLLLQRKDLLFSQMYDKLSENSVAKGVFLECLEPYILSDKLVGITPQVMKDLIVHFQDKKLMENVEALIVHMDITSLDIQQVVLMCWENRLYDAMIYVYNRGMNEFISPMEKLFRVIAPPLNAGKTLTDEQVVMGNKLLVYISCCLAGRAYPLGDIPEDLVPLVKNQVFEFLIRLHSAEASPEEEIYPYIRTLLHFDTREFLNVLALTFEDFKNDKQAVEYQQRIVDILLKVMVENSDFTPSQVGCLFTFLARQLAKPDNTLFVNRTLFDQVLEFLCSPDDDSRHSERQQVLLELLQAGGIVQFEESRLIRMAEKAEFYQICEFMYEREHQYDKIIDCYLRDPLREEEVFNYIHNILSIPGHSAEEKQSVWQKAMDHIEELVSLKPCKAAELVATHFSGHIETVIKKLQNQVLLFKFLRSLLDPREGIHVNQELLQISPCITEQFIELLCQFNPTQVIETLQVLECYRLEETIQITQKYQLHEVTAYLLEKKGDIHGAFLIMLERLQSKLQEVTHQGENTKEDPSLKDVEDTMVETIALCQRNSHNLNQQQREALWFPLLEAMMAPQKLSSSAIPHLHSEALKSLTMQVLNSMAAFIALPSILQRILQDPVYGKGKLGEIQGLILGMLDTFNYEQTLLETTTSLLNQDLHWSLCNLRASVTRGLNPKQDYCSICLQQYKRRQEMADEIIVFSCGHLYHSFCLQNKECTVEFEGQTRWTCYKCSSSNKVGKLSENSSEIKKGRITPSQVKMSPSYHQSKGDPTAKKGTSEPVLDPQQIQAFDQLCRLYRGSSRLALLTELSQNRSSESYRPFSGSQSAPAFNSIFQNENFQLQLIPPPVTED
UniProt Q7Z478, sequence (Q7Z478 whole entry, one chain of several): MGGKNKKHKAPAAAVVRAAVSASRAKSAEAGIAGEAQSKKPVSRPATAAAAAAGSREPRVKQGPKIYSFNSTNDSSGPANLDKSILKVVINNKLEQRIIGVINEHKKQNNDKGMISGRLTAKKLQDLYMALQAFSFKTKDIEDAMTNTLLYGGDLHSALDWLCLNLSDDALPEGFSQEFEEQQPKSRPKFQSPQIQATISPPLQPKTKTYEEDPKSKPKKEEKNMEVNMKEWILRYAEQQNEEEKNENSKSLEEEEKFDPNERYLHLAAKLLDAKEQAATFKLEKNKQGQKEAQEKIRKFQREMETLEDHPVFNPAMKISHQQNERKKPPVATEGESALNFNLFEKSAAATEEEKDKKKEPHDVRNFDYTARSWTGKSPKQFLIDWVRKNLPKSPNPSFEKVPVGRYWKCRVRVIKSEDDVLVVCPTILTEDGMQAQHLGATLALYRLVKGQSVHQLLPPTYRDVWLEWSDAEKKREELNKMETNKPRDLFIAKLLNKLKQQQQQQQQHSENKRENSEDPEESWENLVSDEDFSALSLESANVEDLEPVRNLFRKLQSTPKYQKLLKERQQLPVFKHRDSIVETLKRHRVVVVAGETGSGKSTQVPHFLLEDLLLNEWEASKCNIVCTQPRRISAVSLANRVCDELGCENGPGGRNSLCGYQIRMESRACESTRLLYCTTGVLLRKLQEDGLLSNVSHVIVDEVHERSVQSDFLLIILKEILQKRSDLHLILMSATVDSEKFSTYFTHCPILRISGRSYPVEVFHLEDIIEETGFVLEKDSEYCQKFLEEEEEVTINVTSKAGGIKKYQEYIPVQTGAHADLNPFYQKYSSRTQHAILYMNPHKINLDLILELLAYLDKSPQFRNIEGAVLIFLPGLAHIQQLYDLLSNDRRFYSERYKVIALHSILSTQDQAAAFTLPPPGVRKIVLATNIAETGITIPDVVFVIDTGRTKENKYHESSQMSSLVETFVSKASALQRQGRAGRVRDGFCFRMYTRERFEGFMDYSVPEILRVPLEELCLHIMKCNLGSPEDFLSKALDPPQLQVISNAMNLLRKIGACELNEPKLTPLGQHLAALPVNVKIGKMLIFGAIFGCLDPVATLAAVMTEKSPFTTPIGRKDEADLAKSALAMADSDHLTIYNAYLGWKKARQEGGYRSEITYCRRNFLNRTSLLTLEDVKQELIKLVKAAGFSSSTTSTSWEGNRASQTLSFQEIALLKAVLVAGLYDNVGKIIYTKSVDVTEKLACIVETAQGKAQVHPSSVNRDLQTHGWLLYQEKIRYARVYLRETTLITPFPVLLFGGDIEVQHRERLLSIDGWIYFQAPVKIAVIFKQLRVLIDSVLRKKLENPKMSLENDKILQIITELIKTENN
UniProt Q6UW02, sequence (Q6UW02 whole entry, one chain of several): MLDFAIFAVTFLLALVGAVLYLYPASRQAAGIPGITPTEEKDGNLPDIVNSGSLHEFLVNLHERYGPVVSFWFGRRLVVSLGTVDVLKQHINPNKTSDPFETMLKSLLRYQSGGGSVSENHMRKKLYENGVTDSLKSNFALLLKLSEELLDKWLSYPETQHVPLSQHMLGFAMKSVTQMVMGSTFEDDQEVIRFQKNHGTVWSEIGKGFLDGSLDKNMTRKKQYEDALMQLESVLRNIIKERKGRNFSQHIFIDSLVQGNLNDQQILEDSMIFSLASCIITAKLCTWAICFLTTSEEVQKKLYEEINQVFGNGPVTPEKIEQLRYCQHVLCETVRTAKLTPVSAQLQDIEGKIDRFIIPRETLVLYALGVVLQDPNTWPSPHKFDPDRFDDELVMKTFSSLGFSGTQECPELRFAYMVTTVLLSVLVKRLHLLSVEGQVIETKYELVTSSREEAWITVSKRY
UniProt O00560, sequence (O00560 whole entry): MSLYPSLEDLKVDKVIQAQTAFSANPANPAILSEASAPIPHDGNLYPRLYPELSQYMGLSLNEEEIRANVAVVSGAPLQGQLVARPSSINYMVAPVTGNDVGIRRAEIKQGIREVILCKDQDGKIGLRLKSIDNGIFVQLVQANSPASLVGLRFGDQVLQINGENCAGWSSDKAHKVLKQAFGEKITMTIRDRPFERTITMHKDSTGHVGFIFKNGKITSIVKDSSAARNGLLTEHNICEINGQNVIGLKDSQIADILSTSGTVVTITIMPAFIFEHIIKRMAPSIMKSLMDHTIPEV
UniProt Q96ER3, sequence (Q96ER3 whole entry, one chain of several): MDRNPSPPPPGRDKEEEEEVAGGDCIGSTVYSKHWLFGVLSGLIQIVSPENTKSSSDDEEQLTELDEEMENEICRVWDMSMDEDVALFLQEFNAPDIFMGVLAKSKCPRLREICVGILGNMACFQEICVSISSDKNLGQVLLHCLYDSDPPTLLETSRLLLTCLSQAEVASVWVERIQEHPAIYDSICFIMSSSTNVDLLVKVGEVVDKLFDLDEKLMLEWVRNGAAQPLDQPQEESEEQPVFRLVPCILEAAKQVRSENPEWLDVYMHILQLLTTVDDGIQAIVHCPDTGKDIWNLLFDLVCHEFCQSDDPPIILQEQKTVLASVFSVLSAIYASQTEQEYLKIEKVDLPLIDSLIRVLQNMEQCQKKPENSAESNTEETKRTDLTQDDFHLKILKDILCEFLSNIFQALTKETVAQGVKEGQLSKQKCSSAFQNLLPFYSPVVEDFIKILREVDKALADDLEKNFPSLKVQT

SLC25A20 (UniProt O43772): the NP40-soluble protein abundance reads like this: (concentration: 1mM) 0.918 ± 0.088; (concentration: 2mM) 0.945 ± 0.037; (concentration: 4mM) 0.943 ± 0.012; (concentration: 6mM) 0.822 ± 0.099; (concentration: 8mM) 0.884 ± 0.028; (concentration: 10mM) 0.974 ± 0.0095.
“A2ABJ5|O75955|A0A140T9R1 (UniProt O75955)”: the NP40-soluble protein abundance by setting is: (concentration: 1mM) 1.03 ± 0.047; (concentration: 2mM) 0.948 ± 0.029; (concentration: 4mM) 0.926 ± 0.012; (concentration: 6mM) 0.925 ± 0.11; (concentration: 8mM) 0.931 ± 0.071; (concentration: 10mM) 0.916 ± 0.052.
As for B4DWF2|Q9UKS7|Q9UKS7-2 (UniProt Q9UKS7), the NP40-soluble protein abundance came to 1.02 ± 0.062 (concentration: 1mM); 1.03 ± 0.072 (concentration: 2mM); 1.04 ± 0.061 (concentration: 4mM); 1.11 ± 0.089 (concentration: 6mM); 1.1 ± 0.061 (concentration: 8mM); 1.2 ± 0.066 (concentration: 10mM).
With “C9JJN9|Q8N3P4|Q8N3P4-2|Q8N3P4-3 (UniProt Q8N3P4)”, the NP40-soluble protein abundance (concentration: 1mM) worked out at 1.01 ± 0.053; the NP40-soluble protein abundance (concentration: 2mM) is 0.984 ± 0.04; the NP40-soluble protein abundance (concentration: 4mM) came to 0.994 ± 0.068; the NP40-soluble protein abundance (concentration: 6mM) was 0.9606 ± 0.0047; the NP40-soluble protein abundance (concentration: 8mM) came out at 0.955 ± 0.039; the NP40-soluble protein abundance (concentration: 10mM) stood at 0.979 ± 0.023.
With URB1 (UniProt O60287), the NP40-soluble protein abundance is, setting by setting: (concentration: 1mM) 1.29 ± 0.067; (concentration: 2mM) 1.41 ± 0.043; (concentration: 4mM) 1.65 ± 0.057; (concentration: 6mM) 1.7 ± 0.12; (concentration: 8mM) 1.94 ± 0.12; (concentration: 10mM) 2.15 ± 0.084.
On to A0A0B4J220 (UniProt E9PRG8), for which the NP40-soluble protein abundance reads like this: (concentration: 1mM) 1.02 ± 0.028; (concentration: 2mM) 1.11 ± 0.066; (concentration: 4mM) 1.27 ± 0.17; (concentration: 6mM) 1.31 ± 0.091; (concentration: 8mM) 1.42 ± 0.27; (concentration: 10mM) 1.56 ± 0.23.
On to A0A087WYN9|Q7Z478 (UniProt Q7Z478), for which the NP40-soluble protein abundance by setting is: (concentration: 1mM) 2.24 ± 0.062; (concentration: 2mM) 2.31 ± 0.051; (concentration: 4mM) 2.45 ± 0.092; (concentration: 6mM) 2.57 ± 0.045; (concentration: 8mM) 2.68 ± 0.07; (concentration: 10mM) 2.74 ± 0.062.
For the target K7EIY6|Q9BV68-2 (UniProt Q9BV68), the NP40-soluble protein abundance came out at 1 ± 0.15 (concentration: 1mM); 0.967 ± 0.095 (concentration: 2mM); 0.991 ± 0.11 (concentration: 4mM); 1 ± 0.1 (concentration: 6mM); 0.969 ± 0.034 (concentration: 8mM); 0.92 ± 0.11 (concentration: 10mM).
For “D0EV57|P01889|P10321|P13746-2|P16188|P30493|P30499|P30504|P30505|P30508|P30685|Q29865|Q29963|Q5SRN5|Q6DU44|Q8MH48|A0A140T912|E9PIB1|O19617|Q29940|Q29718 (UniProt Q29718+Q29940+E9PIB1+Q8MH48+Q6DU44+Q5SRN5+D0EV57+P01889+P10321+P30505+P13746+P30499+P16188+P30493+Q29865+P30504+P30508+P30685+O19617+Q29963)”, the NP40-soluble protein abundance is, setting by setting: (concentration: 1mM) 0.961 ± 0.026; (concentration: 2mM) 0.9786 ± 0.0089; (concentration: 4mM) 0.9485 ± 0.0059; (concentration: 6mM) 0.977 ± 0.013; (concentration: 8mM) 0.949 ± 0.022; (concentration: 10mM) 0.96 ± 0.015.
For the target J3KTE4|J3QR09|P84098 (UniProt P84098), the NP40-soluble protein abundance reads like this: (concentration: 1mM) 1.01 ± 0.053; (concentration: 2mM) 1 ± 0.027; (concentration: 4mM) 0.968 ± 0.07; (concentration: 6mM) 0.966 ± 0.043; (concentration: 8mM) 0.908 ± 0.057; (concentration: 10mM) 1.05 ± 0.094.
For the target E9PL53|J3KND1 (UniProt Q96ER3), the NP40-soluble protein abundance by setting is: (concentration: 1mM) 0.966 ± 0.034; (concentration: 2mM) 0.9715 ± 0.0057; (concentration: 4mM) 0.951 ± 0.013; (concentration: 6mM) 0.997 ± 0.019; (concentration: 8mM) 0.9485 ± 0.0047; (concentration: 10mM) 0.925 ± 0.011.
Turning to E9PHG5|Q6UW02 (UniProt Q6UW02), the NP40-soluble protein abundance came to 1.11 ± 0.13 (concentration: 1mM); 1.02 ± 0.16 (concentration: 2mM); 1.04 ± 0.13 (concentration: 4mM); 1.02 ± 0.17 (concentration: 6mM); 1.02 ± 0.1 (concentration: 8mM); 0.993 ± 0.086 (concentration: 10mM).
For the target UniProt O00560|O00560-2, the NP40-soluble protein abundance (concentration: 1mM) worked out at 0.95 ± 0.073; the NP40-soluble protein abundance (concentration: 2mM) amounted to 0.946 ± 0.041; the NP40-soluble protein abundance (concentration: 4mM) is 0.937 ± 0.04; the NP40-soluble protein abundance (concentration: 6mM) amounted to 0.896 ± 0.077; the NP40-soluble protein abundance (concentration: 8mM) worked out at 0.9459 ± 0.0062; the NP40-soluble protein abundance (concentration: 10mM) is 0.957 ± 0.031.
For A0A0A0MTC1|A0A0A0MTR7 (UniProt Q63HN8), the NP40-soluble protein abundance (concentration: 1mM) is 1.15 ± 0.14; the NP40-soluble protein abundance (concentration: 2mM) came out at 1.11 ± 0.096; the NP40-soluble protein abundance (concentration: 4mM) came to 1.12 ± 0.083; the NP40-soluble protein abundance (concentration: 6mM) was 1.03 ± 0.074; the NP40-soluble protein abundance (concentration: 8mM) worked out at 1.2 ± 0.049; the NP40-soluble protein abundance (concentration: 10mM) amounted to 1.11 ± 0.031.
UniProt E9PSI1: the NP40-soluble protein abundance by setting is: (concentration: 1mM) 0.9713 ± 0.0047; (concentration: 2mM) 0.986 ± 0.015; (concentration: 4mM) 0.981 ± 0.015; (concentration: 6mM) 0.939 ± 0.037; (concentration: 8mM) 0.958 ± 0.044; (concentration: 10mM) 0.96 ± 0.04.
